Out of some 310,000 compounds screened, about 1,200 (0.39%) were called active. Only a sample is shown. Entries with a potency or affinity are not part of this list. Unmarked numbers belong to inactive results. The rule behind the calls is not given here.
Each molecule was assayed against Large T antigen (Simian virus 40) (UniProt P03070) (assay: TAg ATPase/helicase activity blockers – biochemical (AID 1903)). Settings: SV40 large T antigen ATPase/helicase inhibition assay; at 20 µM; active compounds read high.
Chain of Large T antigen (Simian virus 40) (P03070 whole entry, looked up): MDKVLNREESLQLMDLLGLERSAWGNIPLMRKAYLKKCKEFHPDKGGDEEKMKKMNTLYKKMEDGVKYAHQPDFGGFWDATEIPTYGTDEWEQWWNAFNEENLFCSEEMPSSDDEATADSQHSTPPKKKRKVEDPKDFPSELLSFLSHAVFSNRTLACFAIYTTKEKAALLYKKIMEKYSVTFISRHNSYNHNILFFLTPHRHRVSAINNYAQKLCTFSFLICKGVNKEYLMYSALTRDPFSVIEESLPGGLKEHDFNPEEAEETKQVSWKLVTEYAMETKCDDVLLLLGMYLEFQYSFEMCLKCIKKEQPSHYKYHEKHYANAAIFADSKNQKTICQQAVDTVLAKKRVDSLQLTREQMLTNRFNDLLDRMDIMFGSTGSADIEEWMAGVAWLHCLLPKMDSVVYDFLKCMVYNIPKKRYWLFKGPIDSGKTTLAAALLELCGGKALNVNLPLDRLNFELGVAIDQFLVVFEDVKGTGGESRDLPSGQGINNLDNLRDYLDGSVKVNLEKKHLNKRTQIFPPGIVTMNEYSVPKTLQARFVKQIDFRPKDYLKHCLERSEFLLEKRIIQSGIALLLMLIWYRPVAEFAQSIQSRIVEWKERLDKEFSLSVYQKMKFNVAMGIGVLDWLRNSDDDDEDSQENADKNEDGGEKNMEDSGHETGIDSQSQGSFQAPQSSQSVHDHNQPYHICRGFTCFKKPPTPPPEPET

| SMILES | inhibition [%] |
| --- | --- |
| O=C(O)/C=C/c1ccc(S(=O)(=O)Nc2ccc(C(=O)NCC(=O)O)cc2)cc1 | -0.46 |
| Cc1ccccc1OCC(=O)N(CC(C)C)c1c(N)n(CC(C)C)c(=O)[nH]c1=O | -0.915 |
| CCOC(=O)c1sc(Nc2ccc(F)cc2)nc1C | 3.22 |
| O=C(Cc1ccc(Cl)cc1)Nc1ccccc1C(=O)N1CCCCC1 | 5.13 |
| Cn1cccc1/C=N/N1CCN(Cc2ccc(Cl)cc2)CC1 | 33.2 |
| Cn1cccc1/C=N/N1CCN(Cc2ccccc2Cl)CC1 | 36.4 |
| Cc1ccc(/C=N/N2CCN(c3ccccn3)CC2)cc1 | 3.29 |
| Oc1cccc(/C=N/N2CCN(c3ccccn3)CC2)c1 | 27.9 |
| Cn1cccc1/C=N/N1CCN(c2ccccc2)CC1 | 26.4 |
| C(=N\N1CCN(c2ccccn2)CC1)/c1ccccn1 | 10.2 |
| O=C1CC(NCCN2CCOCC2)C(=O)N1Cc1ccc(N2CCCC2=O)cc1 (configuration not stated) | 2.31 |
| O=C(CSc1nc2ccccc2o1)NCCOc1ccccc1 | -0.36 |
| CCOc1ccc(CSCCNC(=S)Nc2ccc(OC)cc2)cc1 | 18.9 |
| CCOc1ccc(CCNC(=O)C2CC(=O)N(c3ccc4c(c3)OCCO4)C2)cc1OCC (configuration not stated) | 19.5 |
| O=C(NCCNc1nccc(C(F)(F)F)n1)c1cccs1 | 7.79 |
| CCN(CC)C(=O)CSc1nc2nc(C)cc(C)c2c(=O)[nH]1 | 3.63 |
| O=C(Nc1ccc(C2SCCS2)cc1)c1ccccc1 | 5.93 |
| Cn1c(N)c(C(=O)COC(=O)CC2CC3CCC2C3)c(=O)n(C)c1=O (configuration not stated) | 12.6 |
| Cc1ccc(Cl)cc1Nc1nc(-c2cccnc2)cs1 | 5.81 |
| Cc1cccc(C)c1NC(=O)CSCCO | 7.3 |
| Cc1cccc(C)c1NC(=O)CSCC(=O)O | 11.2 |
| Brc1c(CSc2nncn2-c2ccccc2)nc2sccn12 | 3.07 |

— PubChem BioAssay AID1903 (Southern Research Specialized Biocontainment Screening …, 2009)
